The target in test [1] is Cellular tumor antigen p53 (Homo sapiens) (UniProt P04637). As to the kind of experiment: Primary qHTS for small molecule compounds that upregulate eGFP-tagged delta133p53alpha (in N-terminal) cells. (AID 2060322). Further: nearly all actives have a fitted effect of over 75% in size. Further: potency means the concentration at half of the fitted maximal effect.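 On activation: cells pre-induced with doxycycline then dosed without doxycycline; series mostly up to about 56 µM; 0% = DMSO vehicle and 100% = reference activator.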 Conditions: NCI-H358 eGFP-delta133p53alpha fluorescence, 24 h; activation: active compounds read high. The gist of the method: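 NCI-H358 cells pre-induced 24 h with 10 ng/ml doxycycline for eGFP-delta133p53alpha, plated dox-free and exposed 24 h at 37C to titrated compounds. Fixed, Hoechst-stained; gated GFP peak intensity by laser scanning cytometry, normalized to DMSO (0%) and 57.5 uM 5-azacytidine (100%).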
Sequence of Cellular tumor antigen p53 (Homo sapiens) (P04637 whole entry, looked up): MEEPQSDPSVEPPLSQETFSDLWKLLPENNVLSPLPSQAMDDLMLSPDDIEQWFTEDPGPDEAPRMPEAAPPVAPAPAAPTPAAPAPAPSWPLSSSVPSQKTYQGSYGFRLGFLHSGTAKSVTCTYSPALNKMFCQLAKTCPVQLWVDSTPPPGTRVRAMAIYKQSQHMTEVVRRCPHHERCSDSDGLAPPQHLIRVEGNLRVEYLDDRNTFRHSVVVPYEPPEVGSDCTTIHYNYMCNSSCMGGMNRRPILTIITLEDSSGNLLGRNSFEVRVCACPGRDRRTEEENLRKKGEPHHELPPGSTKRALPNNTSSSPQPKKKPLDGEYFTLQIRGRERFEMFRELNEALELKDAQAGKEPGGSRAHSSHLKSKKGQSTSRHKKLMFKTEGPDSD

Test [2] deals with Aldehyde dehydrogenase, mitochondrial (Homo sapiens) (UniProt P05091). Briefly: qHTS for Inhibitors of the Aldehyde Dehydrogenase Family (ALDH2) Primary screen (AID 2061308).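 Further: plate controls were vehicle for no effect and reference inhibitor for full effect; nearly all actives have a fitted effect of over 55% in size.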
Test [3] deals with Retinaldehyde dehydrogenase 3 (Homo sapiens) (UniProt P47895). As to the kind of experiment: qHTS for Inhibitors of the Aldehyde Dehydrogenase Family (ALDH1A3) Primary screen (AID 2061315).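 Further: plate controls were DMSO vehicle for no effect and reference inhibitor for full effect.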

From PubChem BioAssay (NCATS) come the findings set out here.

Records with an inconclusive call do not appear. A number with no mark means an inactive call. Active and inactive are the calls of the source. The call rests on the fitted dose curve; in most records, active means well fitted curve in the direction sought with a large enough effect; inconclusive means small, poorly fitted or top-dose-only effect, or another doubt; inactive means no such curve, though single readings can be large; an effect the other way counts as inactive or inconclusive.

In the case of `COc1ccc(C2(N(C)C(=O)c3ccc(NC(=O)c4ccco4)cc3)CCOCC2)cc1`, the activation in test [1] was -10.7%. Further, the Potency result in test [2] and in test [3] was “inactive” throughout.

Turning to `C[C@@H](Oc1cc(-n2cnc3ccc(OC4CCN(C)CC4)cc32)sc1C(N)=O)c1ccccc1C(F)(F)F`, the Potency in test [1] was 4.78 µM (active). For the same molecule, the Potency entry in test [2] and in test [3] was “inactive” in each case.

Take `CC1(C)[C@@H]2CC=C(CO[C@@H]3O[C@H](CO[C@@H]4OC[C@H](O)[C@H](O)[C@H]4O)[C@@H](O)[C@H](O)[C@H]3O)[C@H]1C2`: in test [1], the activation is -4.46%. In addition, the Potency result in test [2] and in test [3] was “inactive” in each case.

As for `CC1(C)CC[C@]2(C(=O)O[C@@H]3O[C@H](CO)[C@@H](O)[C@H](O)[C@H]3O)CC[C@]3(C)C(=CCC4[C@@]5(C)CC[C@H](O[C@@H]6O[C@H](C(=O)O)[C@H](O)[C@H](O)[C@H]6O)C(C)(C)C5CC[C@]43C)[C@@H]2C1` (some centres undefined), the activation in test [1] is -2.68%. Further, the Potency result in test [2] and in test [3] was “inactive” in each case.

Take `C=CC(C)(O)CC/C=C(\C)C(=O)OCC1OC(OC2CCC3(C)C(CCC4(C)C3CC=C3C5CC(C)(C)C(O)CC5(C(=O)O)CCC34C)C2(C)C)C(O)C(OC2OC(CO)C(O)C(OC3OC(CO)C(O)C(OC4OC(COC5OC(CO)C(O)C(O)C5O)C(O)C(O)C4O)C3O)C2O)C1O` (centres undefined): the activation in test [1] is 9.92%. Also, the activity change, negative = inhibition in test [2] is 1.9% [at 11.2 µM]; in test [3], -5.36% [at 11.2 µM].

Take `COc1ccc(/C=C\C(=O)O)c(O[C@@H]2O[C@H](CO)[C@@H](O)[C@H](O)[C@H]2O)c1`: the activation in test [1] is -7.63%. The Potency entry in test [2] and in test [3] was “inactive” each time.

For the molecule `CC/C=C\CC1C(=O)C=CC1(CCCCC1CCC(=O)O1)OC(C)=O` (centres undefined), the activation in test [1] is 9.92%. The Potency result in test [2] and in test [3] was “inactive” each time.

On to `C=C1C2CCC3C(CCC4[C@@]3(C)CCC[C@@]4(C)C(=O)O)(C2)[C@@H]1OC(=O)/C(C)=C\C` (some centres undefined), for which the activation in test [1] was -8.93%. Also, the Potency entry in test [2] and in test [3] was “inactive” throughout.

Regarding `CC(C)=CCC/C(C)=C/COCC1OC(n2ccc(=O)[nH]c2=O)C(O)C1O` (centres undefined), the activation in test [1] is 17%. The Potency result in test [2] and in test [3] was “inactive” in each case.

Take `CC(=O)OC1C(O)CC(O[C@@H]2O[C@H](CO)[C@@H](O)[C@H](O)[C@H]2O)C2CCC3C(=O)OC(c4ccoc4)CC3(C)C21` (some centres undefined): in test [1], the activation was 3.05%. Further, the Potency result in test [2] and in test [3] was “inactive” throughout.

Turning to `CC1=CCC2C(C)(CO)CCCC2(C)C1CC12OC1C(O)C(CO)=CC2O` (centres undefined), the activation in test [1] was 12.2%. The Potency entry in test [2] and in test [3] was “inactive” each time.

For `C[C@@H]1O[C@@H](O[C@H]2[C@H](OC(=O)[C@]34CCC(C)(C)C[C@H]3C3=CCC5[C@@]6(C)CC[C@H](O[C@@H]7O[C@H](CO[C@@H]8OC[C@H](O)[C@H](O)[C@H]8O)[C@@H](O)[C@H](O)[C@H]7O)C(C)(C)C6CC[C@@]5(C)[C@]3(C)C[C@H]4O)OC[C@@H](O)[C@@H]2O)[C@H](O)[C@H](O)[C@H]1O[C@@H]1OC[C@H](O)[C@H](O[C@@H]2OC[C@@H](O)[C@H](O)[C@H]2O)[C@H]1O` (some centres undefined), the activation in test [1] is 3.82%. Further, the figures for the activity change, negative = inhibition in test [2] and in test [3] were 2.19% [at 11.2 µM] and 8.01% [at 11.2 µM], respectively.

On to `CCC/C=C/C(=O)O[C@H]1CC(C)(C)CC2[C@]13[C@H](O)O[C@@]21CCC2[C@@]4(C)CC[C@H](O[C@@H]5O[C@H](C(=O)O)[C@@H](O)[C@H](O[C@@H]6O[C@H](CO)[C@H](O)[C@H](O)[C@H]6O[C@@H]6O[C@@H](C)[C@H](O)[C@@H](O)[C@H]6O[C@@H]6OC[C@](O)(CO)[C@H]6O)[C@H]5O[C@@H]5O[C@H](CO)[C@H](O)[C@H](O)[C@H]5O)C(C)(C)C4CC[C@@]2(C)[C@]1(C)C[C@H]3OC(C)=O` (some centres undefined), for which the activation in test [1] is -4.58%. In addition, the values for the activity change, negative = inhibition in test [2] and in test [3] were 3.01% [at 11.2 µM] and 13.9% [at 11.2 µM], respectively.

In the case of `CN1C(=O)c2ccccc2NC(=O)[C@]12O[C@@H]2c1cccc(O)c1`, in test [1], the activation is -1.53%. For the same molecule, the Potency result in test [2] and in test [3] was “inactive” throughout.

On to `COC1OC(=O)C2=C1C1(C)CCCC(C)(C)C1CC2O` (centres undefined), for which the activation in test [1] was -8.04%. The Potency result in test [2] and in test [3] was “inactive” each time.

`O=C(O)/C=C/c1ccc(-c2ccc(O)c(C34CC5CC(CC(C5)C3)C4)c2)cc1`: the Potency in test [1] is 26.9 µM (active). Also, the Potency entry in test [2] and in test [3] was “inactive” in each case.

`Nc1ncnc2c1ncn2CCNCCCCCO`: the activation in test [1] was -0.333%. For the same molecule, the Potency entry in test [2] and in test [3] was “inactive” throughout.

`CC1(C)CC[C@]2(C(=O)O)[C@H](O)C[C@]3(C)C(=CCC4[C@@]5(C)CC[C@H](O[C@@H]6OC[C@@H](O)[C@H](O)[C@H]6O)[C@@](C)(C(=O)O)C5CC[C@]43C)[C@@H]2C1` (some centres undefined): the activation in test [1] is 6.11%. Besides, the Potency entry in test [2] and in test [3] was “inactive” throughout.
